An excerpt weighted towards active compounds, which were near 7.5% of everything screened.
FLuc counter: firefly luciferase modulation, counter-screen for miR-21 project; P08659; purified FLuc, Km substrates, luminescence inhibition; Potency, µM (top dose mostly 57.5 µM), actives largely listed as inhibitors; hit rate 6.9% among 360,000; AID 588342; note: nearly all actives have a fitted effect of over 55% in size
Target sequence (P08659 whole entry, looked up): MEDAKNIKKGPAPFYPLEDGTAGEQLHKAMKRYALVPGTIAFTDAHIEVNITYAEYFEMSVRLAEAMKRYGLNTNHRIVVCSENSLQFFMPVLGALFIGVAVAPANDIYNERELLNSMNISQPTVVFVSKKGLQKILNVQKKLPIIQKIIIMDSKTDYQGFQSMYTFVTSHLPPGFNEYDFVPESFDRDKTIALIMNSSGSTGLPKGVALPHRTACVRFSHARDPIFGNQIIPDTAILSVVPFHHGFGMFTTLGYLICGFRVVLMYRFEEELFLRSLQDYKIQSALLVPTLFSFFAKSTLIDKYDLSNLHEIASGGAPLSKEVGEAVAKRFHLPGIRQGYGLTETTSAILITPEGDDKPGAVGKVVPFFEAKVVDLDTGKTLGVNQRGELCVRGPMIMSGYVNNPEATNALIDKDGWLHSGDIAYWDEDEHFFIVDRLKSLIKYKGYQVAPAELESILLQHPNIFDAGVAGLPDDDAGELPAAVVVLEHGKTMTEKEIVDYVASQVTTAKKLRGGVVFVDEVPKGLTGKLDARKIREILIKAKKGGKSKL
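Purified P. pyralis luciferase, 10 nM final, with Km-level 10 uM D-luciferin and 10 uM ATP in 50 mM Tris acetate pH 7.5, 10 mM Mg acetate, 0.01% Tween-20, 0.05% BSA; 6-point qHTS titration about 60 µM downward; luminescence read.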
NPC1 prom act: activators of NPC1 promoter; Huh7 NPC1 promoter luciferase reporter, 24 h; Potency, µM (top dose mostly 9.22 µM), hits mostly activators; hit rate 2.4% among 320,000; AID 485313; note: nearly all actives have a fitted effect of over 60% in size
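NPC1 promoter–luciferase Huh7 cells; 24 h compound; luminescence.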
Rab9 promoter act: activators of Rab9 promoter; Huh7 Rab9 promoter-luciferase reporter, luminescence, 24 h; Potency, µM (series often up to 9.22 µM), most hits filed as activators; hit rate 2.8% among 320,000; note: nearly all actives have a fitted effect of over 60% in size
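Luminescence read-out: Huh7 cells stably expressing Rab9-luciferase, treated 24 h with compound at 37 °C, then lysed with luciferase reagent for 10 min at ambient before reading.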
SMN2 splice enh: SMN2 splice variant enhancement; HEK293 SMN2-luciferase splicing reporter, luminescence, 30-36 h; Potency, µM (highest dose often 46.1 µM), hits mostly activators; hit rate 2.8% among 210,000; note: nearly all actives have a fitted effect of over 55% in size
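qHTS luciferase splicing reporter: luminescence rises when SMN2 exon 7 is included in transfected HEK293 cells. Compound exposure lasted 30-36 h at 37C, with 4.5 mM final sodium butyrate as control, followed by a ONE-Glo read.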
ELG1 genotoxic: induces genotoxicity in HEK293T cells with luciferase-tagged ELG1 | HEK293T ELG1-luciferase reporter, luminescence, 16 h | hit rate 1.3% among 330,000 | Potency, µM (top dose mostly 46 µM), most hits filed as activators | AID 504466; note: nearly all actives have a fitted effect of over 60% in size
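After overnight (16 hr) compound treatment at 37 °C, ELG1-luciferase HEK293T cells were lysed with ONE-Glo; luminescence quantified 30 min later at room temperature.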
Numbers stand for hits; – = inactive; ? = inconclusive; · = not tested or not shown; [ ] = another dose, or the depositor's remark. Calls come from the whole dose curve; as a rule, active = well fitted curve in the direction sought with a large enough effect; inconclusive = small, poorly fitted or top-dose-only effect, or another doubt; inactive = no such curve, though single readings can be large; an effect the other way counts as inactive or inconclusive.

SMILES	FLuc counter	NPC1 prom act	Rab9 promoter act	SMN2 splice enh	ELG1 genotoxic
Cc1ccc(S(=O)(=O)N(C)c2ccccc2C(=O)Nc2ccc3c(c2)OCCO3)cc1	–	–	–	·	–
CCOC(=O)c1cnc(Nc2nc3ccccc3o2)nc1CSC(=S)N(CC)CC	–	–	–	–	–
Cc1nn(CC(=O)NCc2ccc(OC(C)C)cc2)c(=O)c2c(C)n(-c3ccc(Cl)cc3)nc12	–	·	·	·	·
O=C(Nc1ccccc1)N1CCCC2CCCCC21 (stereo not drawn)	15µM	?	3.2µM	11µM	21µM
CCOC(=O)CNC(=O)CSc1ncnc2c1nnn2-c1ccc(F)cc1	?	–	–	–	–
O=C1CC(c2ccc(Cl)cc2)N=C(NC(=O)c2ccccc2)N1 (stereo not drawn)	–	·	·	·	·
CCOC(=O)NN1C(=O)c2ccccc2NC1c1ccc(OC)cc1OC (stereo not drawn)	–	–	–	–	–
O=C(Nc1ccccc1NC(=O)c1csnn1)c1csnn1	–	–	–	·	–
CCOc1ccc(Br)cc1C1=NN(C(C)=O)C(c2ccc([N+](=O)[O-])s2)O1 (stereo not drawn)	–	–	–	·	?
N/C(=N\OC(=O)c1ccccc1Cl)c1cccc([N+](=O)[O-])c1	1.2µM	1.41µM	0.891µM	·	2.59µM
COCCCNC(=O)Cn1nnc(-c2ccc(NC(=O)c3ccccc3F)cc2)n1	13µM	–	–	?	–
CN1/C(=C\C=C2/SC(=S)NC2=O)C(C)(C)c2ccccc21	?	–	–	·	–
Cc1ccc(/C=N/Nc2ncc(Cl)cc2Cl)s1	6.01µM	3.55µM	?	?	?
COc1ccc(N2CCN(S(=O)(=O)c3ccc4oc(=O)ccc4c3)CC2)cc1	–	–	–	·	–
CCOC(=O)C(NC(=O)c1ccccc1)(Nc1nnc(C)s1)C(F)(F)F (stereo not drawn)	–	–	–	–	–
COc1cccc(C(=O)NC2CC3CCCC(C2)N3S(=O)(=O)c2ccccc2)c1 (stereo not drawn)	–	–	–	·	–
c1ccc(CN2CCN(C3=Nc4cccc5cccc3c45)CC2)cc1	11µM	–	–	–	–
CC(=O)c1cccc(OCc2cc(C(=O)N3CCSCC3)no2)c1	11µM	?	3.2µM	·	9.2µM
CC(C)c1cc(C(=O)NCc2ccco2)no1	–	–	?	?	15µM
N#Cc1cc(-c2ccccc2)[nH]c1-c1nccc2ccccc12	?	–	–	·	–
Clc1ccc(CCNc2nc3cc(Cl)c(Cl)cc3n3cnnc23)cc1	–	·	·	–	·
COc1ccc(-c2nnc(SCC(=O)c3ccc[nH]3)o2)cc1	4.26µM	3.16µM	1.58µM	8.91µM	?
O=C(Cc1cccc2ccccc12)Nc1nc2ccccc2[nH]1	–	–	–	–	–
COc1ccc(CNC(=O)CC2C[C@H](C(=O)N3CCOCC3)[C@@]3(CCC4CCCC4)c4[nH]c5ccccc5c4CCN3C2=O)cc1OC (stereo partly drawn)	·	·	·	·	–
c1ccc(-c2ccc3c(c2)NCCN3)cc1	13µM	?	–[1.84 µM]	·	–
SMILES	FLuc counter	NPC1 prom act	Rab9 promoter act	SMN2 splice enh	ELG1 genotoxic
CCc1ccccc1NC(=O)c1ccc(-n2c(C)ccc2C)cc1	–	–	–	–	–
Oc1ccc(N=Nc2ccccc2)cc1	9.53µM	?	–	·	?
CCN1CCc2c(sc(-n3cccc3)c2C(C)NC(=O)Nc2ccc(C(=O)OC)cc2)C1 (stereo not drawn)	–	·	·	·	·
C=CCn1c(C)cc(C(=O)CSc2nc3ccccc3[nH]2)c1C	0.3µM	0.13µM	0.32µM	–	?
O=C(Nc1nc(-c2ccccc2)cs1)c1cccs1	8.49µM	?	3.55µM	·	–
COc1ccc2nc3cccc(OC)c3nc2c1	?	–	?	?	–
Cc1c(/C=N\NC(=O)C2COc3ccccc3O2)c2ccccc2n1C (stereo not drawn)	?	–	–	–	–
Oc1ccc2ccccc2c1Cc1c(O)ccc2ccccc12	·	·	·	–[9.22 µM]	·
O=C1NC(c2ccccc2Cl)=N/C1=C/c1ccco1	0.3µM	–	?	·	?
CC(=O)Nc1cccc(NC(=O)Nc2ccc(F)cc2F)c1	?	–	–	–	–
Cc1cccc(C(=O)N[C@H](C(=O)Nc2ncc(C)s2)C(C)C)c1	–	–	–	14µM	?
CCN(CC)CCNC(=O)C1CCN(c2nn3cc(-c4ccc(F)cc4)nc3s2)CC1	21µM	·	·	·	·
Cc1ccc(N=Nc2c(C)[nH]n(C(N)=S)c2=O)cc1	2.7µM	?	3.2µM	18µM	16µM
CN(C)S(=O)(=O)c1ccc(S(=O)(=O)NCc2cccs2)cc1	–	–	–	·	–
COC(=O)c1sc(-c2cccs2)cc1N	12µM	?	–	·	?
Cc1ccc2c(COC(=O)c3ccccc3OC(F)F)cc(=O)oc2c1	4.8µM	–	–	·	?
COc1ccc(C(=O)Nc2ccc(S(=O)(=O)N3CCCC3)cc2)cc1[N+](=O)[O-]	–	–	–	·	–
CCc1ccc2nc(NC(=O)CCCc3cccs3)sc2c1	?	–	?	–	?
C/C(=N\NC(=O)COc1ccc(C)cc1C(C)C)c1cc2ccccc2o1	3.38µM	–	–	12.6µM	–
O=C(CSc1ccccc1)OCC(=O)N1CCN(C(=O)c2ccco2)CC1	–	–	–	·	–
COc1ccc(-c2noc(N(C)CC(=O)Nc3cccc(C(F)(F)F)c3)n2)cc1	8.5µM	?	–	–	–
O=C(Nc1ccc(NC(=O)c2sc3ccccc3c2Cl)cc1)c1ccco1	–	–	–	–	23.1µM
Cc1ccc(C(=O)NC(=S)Nc2ccccc2C(F)(F)F)cc1	?	–	–	·	–
CCOC(=O)C1(C)C=C(Nc2cccc(C(=O)O)c2)C(=O)N1c1cccc(C(=O)O)c1 (stereo not drawn)	?	·	·	–	·
COc1ccc(CC(=O)N/N=C(\C)CC(=O)NCc2ccco2)cc1OC	–	–	–	·	–
SMILES	FLuc counter	NPC1 prom act	Rab9 promoter act	SMN2 splice enh	ELG1 genotoxic
Cc1cc(C(=O)Nc2ccc3c(c2)OCCO3)c(C)o1	7.6µM	?	3.2µM	11µM	4.6µM
Cc1cc(C(=O)N/N=C/c2c[nH]c3ccccc23)c(C)o1	19µM	–	–	–	–
CCCCc1nc(N2CCOCC2)c(C#N)c2c1COC(C)(C)C2	–	–	–	–	–
O=C(C1CCN(S(=O)(=O)c2cccs2)CC1)N1CCCCC1	4.3µM	3.5µM	?	·	?
C/C(=N\NC(=O)c1ccn(C)n1)c1cccc(NC(=O)c2ccc(C)s2)c1	3µM	?	–	?	–
COc1cc(-c2nnn(Cc3ccccc3C)n2)cc(OC)c1OC	–	–	–	·	–
O=C(Cc1cccs1)N/N=C/c1ccccn1	–	–	–	·	–
Cc1cccc(NC(=O)/C(C#N)=C/c2cccc([N+](=O)[O-])c2)n1	?	–	–	·	–
c1cncc(CSc2ccc(-c3ccc4c(c3)OCO4)nn2)c1	16.9µM	3.16µM	2.82µM	–	–
C/C(=N/NC(=O)c1ccc2c(c1)OCO2)c1ccc(NC(=O)c2ccc(F)cc2)cc1	–	–	–	·	15µM
CC(=O)n1cc(/C=N/NC(=O)c2ccc(Cl)cc2)c2ccccc21	3.38µM	–	–	·	–
CC1CCCN(S(=O)(=O)c2ccc(NC(=O)c3nc(SC(C)C)ncc3Cl)cc2)C1 (stereo not drawn)	–	·	·	–	·

Bioassay records deposited in PubChem BioAssay by National Center for Advancing Translational Sciences (NCATS).
